Source: PubChem BioAssay (National Center for Advancing Translational Sciences (NCATS))
AMA1-RON2 inh – disrupts binding of P. falciparum AMA1 to RON2 | 360,000 compounds, 0.2% hits | AlphaScreen AMA1-biotinylated RON2 peptide binding | Potency, µM (top dose mostly 58.2 µM), for inactives: at the highest dose activity change, negative = inhibition, hits mostly inhibitors; active = well fitted inhibition curve with a large enough effect; inconclusive = small, poorly fitted or top-dose-only effect; inactive = no such curve, though single readings can be large or run the other way;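 also: potency is read from the fitted curve at half-maximal effect; 0% = vehicle wells and -100% = peptide control; nearly all actives have a fitted effect of over 45% in size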
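AMA1 (3D7) with his tag at 25 nM final met compounds first, then biotinylated RON2 peptide at 25 nM; detection used donor plus acceptor beads, 10 µg/mL apiece, read by AlphaScreen after 30 min at room temperature.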
Cycloheximide cs – counter-screen for Shiga toxin inhibitors: cycloheximide protein synthesis inhibition | cell reporter, cycloheximide protein synthesis inhibition counterscreen | max response, % | 300,000 compounds, 12% hits | AID 2314; in the data active = max response mostly above about 13%, no sharp cut-off; inactive = mostly below about 14%; also: read at 38.3 µM for the half of the compounds with a filed dose; 0% is about no effect
Shiga toxin inh – blocks Shiga toxin action in Vero cells | 290,000 compounds, 9.2% hits | inhibition, % at 38.7 µM | Vero cells, Shiga toxin protein synthesis inhibition reporter; in the data active = inhibition mostly above about 28%, no sharp cut-off; inactive = mostly below about 43%; also: 0% is about no effect
LASV entry inh – Lassa virus entry inhibition. Potency, µM (series often up to 37.9 µM), without a hit: at the highest dose activity change, negative = inhibition, hits mostly inhibitors. AID 540256. Lassa virus pseudotype entry inhibition, cell reporter. 300,000 compounds, 1.2% hits; calls by dose curve; tested in HEK293 cells; also: potency is read from the fitted curve at half-maximal effect; % is scaled to controls: 0 for no effect and ±100 for the full control effect; nearly all actives have a fitted effect of over 50% in size
Marburg entry inh – blocks Marburg virus binding to or entry into cells; Marburg virus pseudotyped entry inhibition, cell reporter; Potency, µM (doses to about 37.8 µM), inactives show at the highest dose activity change, negative = inhibition, hits mostly inhibitors; 300,000 compounds, 1.8% hits; AID 540276; calls by dose curve; tested in HEK293 cells; also: potency is read from the fitted curve at half-maximal effect; % is scaled to controls: 0 for no effect and ±100 for the full control effect
An asterisk follows results filed as active; ? = inconclusive; . = not tested or not shown; [ ] = remark or other dose. The sample as a whole holds a higher share of hits than the screen did.

SMILES | AMA1-RON2 inh | Cycloheximide cs | Shiga toxin inh | LASV entry inh | Marburg entry inh
CCN(c1ccc(C)cc1C)S(=O)(=O)c1nnc(NC(=O)c2ccccc2OC)s1 | . | . | . | 11%[46.1 µM] | .
O=C(CSc1nnc(NC(=O)C2CC2)s1)Nc1cccc(F)c1 | -7% | 21* | 16 | 0% | ?
NC(=S)N/N=C/c1ccccc1O | 48% | 1 | -1 | . | .
Cn1nccc1C(=O)NC(=S)Nc1sc2c(c1C#N)CCCCC2 | 5% | 17 | 34 | ? | 15%
COCCN(C(=O)COC(=O)C1CCC(C(C)(C)C)CC1)c1c(N)n(Cc2ccccc2)c(=O)[nH]c1=O (stereo not given) | 4% | . | . | ? | ?
O=C(CCc1nnc(-c2ccccc2)o1)c1ccc(Cl)cc1 | -28% | 0 | 4 | 4%[46.1 µM] | -1%[46.1 µM]
CC(=O)c1ccc(N/N=C2/CCCNC2=O)cc1 | 11% | 22* | 45 | 7%[46.1 µM] | ?
O=C(NCC(c1ccco1)N1CCc2ccccc21)c1cccc([N+](=O)[O-])c1 (stereo not given) | -29% | . | . | 5.6µM* | ?
CCOc1ccccc1CNC(=O)CCCn1c(=O)c2cccn2c2ccc(F)cc21 | . | . | . | 0%[46.1 µM] | .
CNC(=O)/C(C#N)=C/c1ccc(-c2nc3ccccc3s2)o1 | -10% | 43* | 55* | 20% | ?
COc1cccc(-n2c(N)cc(=O)nc2SCC(=O)N2CCN(c3ccccc3)CC2)c1 | 14% | -3 | 2 | 2% | -9%
CCCCNC(=O)c1ccc(CS(=O)(=O)c2ccc(C)cc2)o1 | 0% | -3 | 12 | 16µM* | ?
CCn1c(C)c(C(=O)NCCc2ccccc2)c2cc(OC)ccc21 | -7% | 18* | 19 | ? | -28%
COc1ccc2c(c1)[nH]c1c(=O)n(CC3CCCO3)cnc12 (stereo not given) | 29% | 28* | 23 | ? | 14%
Cc1cc(C(C)(C)C)c(OC(=O)[C@@H]2OC(c3ccccc3)=C[C@H]2c2ccccc2)c(C(C)(C)C)c1 | 1% | . | . | . | .
COc1ccc(/C=C/C(=O)NC(=S)N2CCOCC2)cc1 | 52% | 39* | 73* | 4%[46.1 µM] | 12%[46.1 µM]
Cc1ccc(S(=O)(=O)c2c(C)nn(C(C)(C)C)c2OC(=O)c2ccc(Br)o2)cc1 | -5% | 10 | 8 | 11µM* | ?
CCOCC(=O)Nc1cc(C(=O)Nc2ccc(F)cc2)ccc1Cl | . | 29* | 33* | . | .
Cc1cccc(C(=O)O[C@@H]2[C@H](Cc3ccccc3)NS(=O)(=O)[C@H]3C[C@@H]4C=C[C@]23O4)c1 | -20% | . | . | . | .
Cc1ccc(Oc2coc3cc(O)ccc3c2=O)cc1 | -10% | 31* | 29 | . | .
O=C(Nc1nnc(SCC(=O)N2CCOCC2)s1)c1ccccc1 | 1% | 22* | 13 | ? | -39%
COc1ccc(C(c2nnnn2Cc2ccccc2)N2CCN(c3ccccc3)CC2)cc1 (stereo not given) | -14% | 1 | -28 | ? | ?
Cc1ccc(S(=O)(=O)NCC(=O)OCc2nnc(-c3ccccc3)o2)cc1C | 3% | 20* | 13 | 28% | ?
Cc1cc(N2CCCCC2)nc(SCC(=O)c2ccccc2)n1 | -14% | 34* | 73* | -25% | ?
O=C(COc1ccccc1)Nc1cccc(-c2nnc(-c3ccccc3)o2)c1 | 10% | 20* | 72* | -22% | 19%[46.1 µM]
SMILES | AMA1-RON2 inh | Cycloheximide cs | Shiga toxin inh | LASV entry inh | Marburg entry inh
Cc1nc(N)sc1-c1csc(Nc2ccccn2)n1 | 28% | 34* | 122* | ? | ?
O=C(COc1ccc2c(c1)oc(=O)c1ccccc12)NCCN1CCOCC1 | -7% | -2 | -8 | . | .
O=C(Nc1ccccc1OC(=O)c1ccc(Cl)cc1)c1ccc(Cl)cc1 | 25% | 37* | 34* | -1% | -27%
CCn1ccc2cc(S(=O)(=O)N3CCCN(C(=O)NCCOC)CC3)ccc21 | . | . | . | 15%[46.1 µM] | .
COc1ccc(C2CC(c3ccc(Br)cc3)=NN2C(=S)Nc2ccccc2)cc1 (stereo not given) | -11% | 21* | 43* | ? | -4%
O=C(CSc1ccc2nc(-c3ccccc3)cn2n1)NCC1CCCO1 (stereo not given) | -13% | 23* | 70* | . | .
CCc1cccc2c(C(=O)C(NCCCOC)c3ccccc3)c[nH]c12 (stereo not given) | 4% | 10 | 34 | ? | 13µM*
O=C(O)Cc1ccc(C(=O)CSc2ccccc2)s1 | -16% | -2 | 30 | . | .
Cc1ccncc1C(=O)O | . | -2 | -6 | . | .
CCOC(=O)C1(Cc2cccc(F)c2)CCN(Cc2cn(CC)nc2C)CC1 | 11% | -1 | -3 | 2% | ?
COc1ccc(C(=O)NN/C(=N/S(=O)(=O)c2ccc(C)cc2)c2ccccc2)cc1 | 50% | 52* | 59* | 8.9µM* | ?
Cc1nn(CC(=O)NC2CC2)c(=O)c2cc3cc(F)ccc3n12 | . | . | . | . | -17%[46.1 µM]
O=C(/C=C\c1ccccc1)c1ccccc1O | . | . | . | . | 6%[14.2 µM]
CCCN1CCC(Oc2cc(Nc3nc(Nc4cccc(F)c4C(N)=O)c4cc[nH]c4n3)c(OC)cc2Cl)CC1 | . | . | . | 13µM* | .
O=C(c1cc(-c2ccco2)on1)N1CCCc2ccccc21 | -1% | 16* | 105* | 12% | 8%
O=C(CCNC(=O)c1ccccc1)Nc1cccnc1 | -5% | -3 | 14 | 8% | ?
Cc1c(C(=O)NCC2CCCO2)sc2nc(-c3ccc(F)cc3)cn12 (stereo not given) | -8% | 32* | 32 | . | .
COc1ccc(-c2nc3ccccc3n3c(-c4ccccc4)c4c(=O)n(C)c(=O)n(C)c4c23)cc1OC | . | . | . | -12%[46.1 µM] | 3%[46.1 µM]
COc1ccc(-c2csc(N(CCCN(C)C)C(=O)c3ccccc3C)n2)cc1 | -6% | -10 | -11 | 10µM* | ?
Cc1ccsc1C(=O)OCc1csc(-c2ccccc2)n1 | 151% | 26* | 102* | ? | ?
O=C(O)c1cc(N=Nc2c(O)[nH]c3ccc([N+](=O)[O-])cc23)ccc1Cl | 5% | -2 | -2 | . | .
N#Cc1cc2cc(Cl)ccc2[nH]c1=O | 0% | . | . | . | .
CCN1C(=C2C(=O)c3ccccc3C2=O)C=Cc2ccccc21 | -21% | 25* | 39* | 40% | 26%
O=C(OCC(=O)N1CCN(c2ccccc2)CC1)c1ccc(Cl)cc1[N+](=O)[O-] | ? | . | . | 17% | 0%
CCn1c(CC(=O)Nc2cccc(Cl)c2Cl)nnc1SCCOc1ccc(OC)cc1 | 5% | -1 | -8 | 2% | -1%
Nc1ccc(N2CCN(c3ccc(Cl)c(Cl)c3)CC2)cc1 | ? | 4 | 24* | -25% | 3%
C/C(CC(=O)Nc1ccc2ccccc2c1)=N\NC(=O)c1ccc(O)c(O)c1 | 97% | 38* | 86* | ? | -20%[46.1 µM]
COc1cc(/C=C2\SC(N3CCC(C)CC3)=NC2=O)ccc1O | -8% | 42* | 15 | ? | ?
CCC1(c2ccc(Cl)cc2)NC(=S)N(c2ccc(C)c(C)c2)N1 (stereo not given) | 130% | -3 | 11 | . | .
CC(C)c1ccccc1NC(=O)c1cnccn1 | 20% | 4 | 17 | 24% | 20%
